Here are results for 33 compounds from PubChem BioAssay (NCATS).

SMILES strings stand for the structures. A number with no mark means an inactive call. Results filed as inconclusive are left out. Calls of active or inactive are those of the source. Unless noted, calls follow the shape of the dose curve; as a rule, active = well fitted curve in either direction with a large enough effect (not every such curve was filed as active); inconclusive = small, poorly fitted or top-dose-only effect, or another doubt; inactive = flat fitted curve, though single readings scatter.

Assay [1] in a line: NFAT Signaling Pathway (AID 444).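 Also: carbachol stimulus at about its EC50 of 1 µM final; % is scaled to controls: 0 for no effect and ±100 for the full control effect.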 The note with it: Jurkat NFAT-bla M1, carbachol, beta-lactamase ratio, 5 h; at 17.2 µM (top of the series) unless noted. Summed up:
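Jurkat cells carrying an NFAT-driven β-lactamase reporter and co-transfected muscarinic M1 receptor were treated with compound plus carbachol (1 uM final, an EC50 level) for 5 h at 37 °C. CCF4 loading followed for 1 h at RT; 460/530 nm ratio gave %activity.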

A short description of assay [2]: Stat Signaling Pathway (AID 446).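 Also: ME-180 cervical cancer cells given 40 pM IL-6 alongside compound; SIE-controlled beta-lactamase reporter measured as 460/530 nm FRET emission ratio; % is scaled to controls: 0 for no effect and ±100 for the full control effect.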 The note with it: ME-180 SIE beta-lactamase reporter, IL-6 stimulated, 5 h; at 17.2 µM (top of the series) unless noted. In a few lines:
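Reporter line: ME-180 cervical carcinoma, SIE-beta-lactamase. Treatment: compound with 40 pM IL-6, 5 hrs, 37 C, in low-serum OPTI-MEM with 10 mM HEPES pH 7.3. Detection: 460/530 nm fluorescence.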

Assay [3] has as its target Glucocorticoid receptor (Homo sapiens) (UniProt P04150). Kind of assay: GR-GFP Redistribution (AID 450;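 active = compounds whose dose series gives a full or clear partial fitted curve of increased nuclear translocation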; also: potency is read from the fitted curve at half-maximal effect).
Assay [4] can be described thus: qHTS Assay for Identification of Small Molecule Agonists for Hypoxia Response Element Signaling Pathway (AID 914; active = well fitted activation curve with a large enough effect in the signal ratio, with a control signal flat, not every such curve was filed as active; the % refers to the signal ratio; also: potency is read from the fitted curve at half-maximal effect; as to activation: % of control where 0% means no effect). The conditions noted are these: ME-180 HRE-bla reporter, beta-lactamase ratio, CoCl2, 17 h; activation: stronger effect = higher value. Summed up: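 ME-180 cells carrying an HRE-driven beta-lactamase reporter were treated with compounds in a titration series plus an EC50 level of CoCl2 for 17 h at 37 degrees Celsius; CCF4 readout as the 460nm/530nm ratio gave AC50 values.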
(In general: qHTS replaces the single test concentration by a dilution series.)

Chain of Glucocorticoid receptor (Homo sapiens) (P04150 whole entry, looked up): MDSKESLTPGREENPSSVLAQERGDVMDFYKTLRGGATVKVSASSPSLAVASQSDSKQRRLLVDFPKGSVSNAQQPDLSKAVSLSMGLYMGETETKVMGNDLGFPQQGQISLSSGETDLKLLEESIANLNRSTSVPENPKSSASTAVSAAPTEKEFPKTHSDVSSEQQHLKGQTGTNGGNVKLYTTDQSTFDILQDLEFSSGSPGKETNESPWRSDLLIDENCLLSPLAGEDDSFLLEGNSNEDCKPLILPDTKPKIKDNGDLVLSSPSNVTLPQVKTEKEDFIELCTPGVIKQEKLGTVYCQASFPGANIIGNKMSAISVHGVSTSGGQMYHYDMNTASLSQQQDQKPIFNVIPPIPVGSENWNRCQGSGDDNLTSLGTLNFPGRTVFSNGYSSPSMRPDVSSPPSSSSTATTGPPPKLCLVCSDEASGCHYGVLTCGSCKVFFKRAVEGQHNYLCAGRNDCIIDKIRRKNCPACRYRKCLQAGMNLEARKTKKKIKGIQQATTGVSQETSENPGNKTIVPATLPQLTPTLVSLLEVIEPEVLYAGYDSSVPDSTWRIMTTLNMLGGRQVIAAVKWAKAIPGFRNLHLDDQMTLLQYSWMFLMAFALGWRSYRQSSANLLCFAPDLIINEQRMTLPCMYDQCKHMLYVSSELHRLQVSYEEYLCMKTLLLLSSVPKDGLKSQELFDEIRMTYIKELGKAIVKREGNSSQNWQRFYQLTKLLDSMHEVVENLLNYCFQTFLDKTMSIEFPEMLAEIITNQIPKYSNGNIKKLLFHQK

In the case of `Cn1c2ccccc2c2nn(-c3ccccc3)c(=O)cc21`, the activity change, negative = inhibition in assay [1] was 2.73%. In assay [2], the activity, negative = inhibition was 6.09%. The Potency in assay [3] was greater than 20.6 µM.
`Cc1ccc(Cn2ncc3c(N4CCN(c5ccc(C)cc5)CC4)ncnc32)cc1`: in assay [1], the activity change, negative = inhibition was -24.6%. Further, the activity, negative = inhibition in assay [2] is -13.5%. Also, in assay [3], the Potency is greater than 20.6 µM.
Take `CCC(=O)Nc1ccc(-c2nnc(-c3ccccc3)o2)cc1`: the activity change, negative = inhibition in assay [1] was 4.89%. In assay [2], the activity, negative = inhibition is -0.000551%. Further, the Potency in assay [3] is greater than 20.6 µM.
The matching figures for `COc1ccc(CC(=O)Nc2cccc(-c3nnc(-c4ccco4)o3)c2)cc1`: 29.9%, -27.7% and greater than 20.6 µM.
On the same counts, the results for `CCOC(=O)CSc1nc(-c2ccncc2)ccc1C#N` are -7.89%, 3.41% and greater than 20.6 µM.
On the same counts, the results for `[N-]=[N+]=CC(=O)c1ccnc(C(=O)C=[N+]=[N-])c1` are -17.4%, -1.87% and greater than 20.6 µM.
For the compound `CC(=NC1CCCC1)c1c(C)[nH]n(-c2nc3ccccc3s2)c1=O`, the activity change, negative = inhibition in assay [1] was -20.1%. In addition, in assay [2], the activity, negative = inhibition is -8.78%. The Potency in assay [3] was greater than 20.6 µM.
On the same counts, the results for `Cc1cccc(N2CN=c3s/c(=C\c4ccncc4)c(=O)n3C2)c1` are -17.2%, -0.937% and greater than 20.6 µM.
Take `CCOC(=O)C1=C(C)N=C2SC(C)C(=O)N2C1c1ccc(C(=O)OC)cc1` (centres undefined): in assay [1], the activity change, negative = inhibition was -15.8%. Besides, in assay [2], the activity, negative = inhibition is -8.28%. Further, the Potency in assay [3] was greater than 20.6 µM.
For the compound `CCSC1=C(C#N)C(c2cccs2)C(C(=O)OC)=C(C)N1` (centres undefined), the activity change, negative = inhibition in assay [1] was 2.23%. For the same compound, the activity, negative = inhibition in assay [2] is -15.6%. Further, the Potency in assay [3] is greater than 20.6 µM.
On the same counts, the results for `N#Cc1nc(-c2cccs2)oc1NCc1ccccc1` are -20.6%, -1.04% and greater than 20.6 µM.
For the compound `CCOc1cc2nc(-c3ccc(OC)c(OC)c3)nc(N3CCOCC3)c2cc1OC`, the activity change, negative = inhibition in assay [1] is -10.2%. Also, in assay [2], the activity, negative = inhibition is -21.5%. Further, the Potency in assay [3] is greater than 20.6 µM.
On the same counts, the results for `O=C(O)CSCC(=O)Nc1ccc(S(=O)(=O)N2CCCCC2)cc1` are 5.47%, 23% and greater than 20.6 µM.
On to `COc1ccc(C2C(C#N)=C(C)NC3=C2C(=O)c2ccccc23)cc1` (centres undefined), for which the activity change, negative = inhibition in assay [1] is -27.8%. Also, the activity, negative = inhibition in assay [2] is -7.06%. Moreover, in assay [3], the Potency is greater than 20.6 µM.
Regarding `CCCc1[nH]nc2c1C(c1c(C)nn(-c3ccccc3)c1Cl)C(C#N)=C(N)O2` (centres undefined), the activity change, negative = inhibition in assay [1] is 14.9%. Also, the activity, negative = inhibition in assay [2] was -29.6%. The Potency in assay [3] was greater than 20.6 µM.
On the same counts, the results for `COC(=O)c1ccc(-c2sc3nc(N4CCOCC4)c4c(c3c2N)CCCC4)o1` are -5.04%, -5.83% and greater than 20.6 µM.
On the same counts, the results for `COc1ccc(OCC(O)Cn2c(Nc3cccc(C)c3)nc3c2c(=O)n(C)c(=O)n3C)cc1` (centres undefined) are 8.48%, -15.9% and greater than 20.6 µM.
On the same counts, the results for `COC(=O)c1ccn(C(=O)c2ccc(Cl)cc2)n1` are -8.81%, -10.2% and greater than 20.6 µM.
In the case of `N#Cc1nc(-c2cccs2)oc1NCc1ccccc1Cl`, the activity change, negative = inhibition in assay [1] is -29.4%. Besides, in assay [2], the activity, negative = inhibition was -12.6%. In addition, in assay [3], the Potency was greater than 20.6 µM.
The matching figures for `CCCc1cc(-n2ccnc2C)n2c(nc3ccccc32)c1C#N`: 6.63%, -3.66% and greater than 20.6 µM.
For `Cc1ccc(OCC(O)CNS(=O)(=O)c2ccccc2C(=O)O)cc1` (centres undefined), the activity change, negative = inhibition in assay [1] was 6.08%. The activity, negative = inhibition in assay [2] was 4%. For the same compound, the Potency in assay [3] was greater than 20.6 µM.
`C=CCn1c(=S)[nH]c2nc3c(cc2c1=O)COC(C)(C)C3`: the activity change, negative = inhibition in assay [1] is 5.11%. Also, in assay [2], the activity, negative = inhibition was 3.02%. For the same compound, in assay [3], the Potency was greater than 20.6 µM. For the same compound, the activation in assay [4] was -5.87%.
As for `O=C(O)C1CC=CCC1C(=O)N1CCN(c2nc(-c3ccccc3)c3ccccc3n2)CC1` (centres undefined), the activity change, negative = inhibition in assay [1] was -12%. In addition, in assay [2], the activity, negative = inhibition is 9.49%. Moreover, the Potency is greater than 20.6 µM in assay [3] and 3.98 µM (active) in assay [4].
In the case of `Cc1cc(C)c(C#N)c(SCC(=O)N2CCN(Cc3ccccc3)CC2)n1`, the activity change, negative = inhibition in assay [1] was -24.4%. In assay [2], the activity, negative = inhibition is 11.8%. In addition, the Potency in assay [3] is greater than 20.6 µM.
The matching figures for `COc1ccccc1-c1nnc2sc(C3CCCCC3)nn12`: -6.47%, 8.63% and greater than 20.6 µM.
With `CCN(CC)CCN1C(=O)C(=O)/C(=C(/O)c2c(C)[nH]c(C(=O)OC)c2C)C1c1ccccc1` (centres undefined), the activity change, negative = inhibition in assay [1] was -8.53%. For the same compound, in assay [2], the activity, negative = inhibition is -3.34%. Further, in assay [3], the Potency was greater than 20.6 µM.
Turning to `COC(=O)c1sccc1NC(=O)c1c(C)cc(=O)oc1C`, the activity change, negative = inhibition in assay [1] was 8.6%. The activity, negative = inhibition in assay [2] was -6.64%. In addition, in assay [3], the Potency was greater than 20.6 µM.
For the compound `Cn1c(=O)c2c(nc(Oc3ccc4c(c3)OCO4)n2Cc2ccc(Br)cc2)n(C)c1=O`, the activity change, negative = inhibition in assay [1] was -5.35%. For the same compound, in assay [2], the activity, negative = inhibition was -4.55%. Moreover, in assay [3], the Potency is greater than 20.6 µM.
The matching figures for `Nc1c(Br)cc2oc(-c3ccccc3)nc2c1Br`: 4.7%, 14.6% and greater than 20.6 µM.
The matching figures for `CCCn1c(SCC(N)=O)nc2c(c1=O)C1(CCCC1)Cc1ccccc1-2`: -22.4%, -8.32% and greater than 20.6 µM.
On to `CCOc1ccc(C2C(C#N)=C(N)SC(N)=C2C#N)cc1OC`, for which the activity change, negative = inhibition in assay [1] was 10.8%. Moreover, the activity, negative = inhibition in assay [2] is -5.25%. In addition, the Potency in assay [3] was greater than 20.6 µM. In assay [4], the activation is -15.3%.
As for `Cc1cc(C)c(-n2c(O)c(C=NCCN3CCOCC3)c(=O)[nH]c2=O)c(C)c1`, the activity change, negative = inhibition in assay [1] is 7.98%. In addition, the activity, negative = inhibition in assay [2] was 4.18%. In addition, in assay [3], the Potency was greater than 20.6 µM. Also, the activation in assay [4] is -6.53%.
Take `N#Cc1c(NC(=O)CCC(=O)O)sc2c1CCCC2`: the activity change, negative = inhibition in assay [1] is -1.33%. In addition, in assay [2], the activity, negative = inhibition was -10%. The Potency in assay [3] is greater than 20.6 µM. In assay [4], the activation was -23.4%.
